ERK EGF inh = qHTS Assay for Inhibitors of the ERK Signaling Pathway using a Homogeneous Screening Assay; Stimulation with EGF. Potency, µM (titrated, usually from 11.5 µM), hits mostly inhibitors. AID 1454, 2008. HEK293-V1b, EGF-stimulated phospho-ERK AlphaScreen. hit rate 0.41% among 130,000; active = well fitted inhibition curve with a large enough effect; note: nearly all actives have a fitted effect of over 55% in size
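EGF-stimulated (25 nM, 5 min) phospho-ERK in HEK293 cells stably expressing V1b, cells pretreated 30 min with compound at 37C. Homogeneous AlphaScreen read on lysates.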
Each line names hits and unclear results; the compound was inactive in the other large screens. This excerpt belongs to a sample that is enriched for hits.

CN(C)c1ccc(C(=S)Nc2ccccc2)cc1	none
O=[N+]([O-])c1ccccc1/C=N\N1CCN(c2ccccc2)CC1	ERK EGF inh 22.4µM
O=C1CC(c2ccccc2)CC(O)=C1C=Nc1ccc(Cl)cc1 (centres undefined)	none
C#C[C@]1(O)CC[C@H]2[C@H]3CCC4=Cc5oncc5C[C@]4(C)[C@@H]3CC[C@]21C	none
O[C@@H]1[C@@H]2c3cc4c(cc3CN3CCC(=C[C@@H]1O)[C@H]23)OCO4	none
CC(=O)NCCNc1nc(-c2ccc(N(C)C)cc2)nc2ccccc12	none
COC(=O)[C@@]1(Cc2ccc(F)cc2)[C@H]2c3cc(C(=O)N(C)C)n(Cc4ccccc4)c3C[C@H]2CN1C(=O)c1ccccc1	none
CC1CCN(S(=O)(=O)c2ccccc2[N+](=O)[O-])CC1	none
CCOC(=O)C1=C2c3cc(OC)c(OC)cc3CC(C)(C)N2C(=O)C1=O	none
CC(=O)Nc1ccc(NC2=C(Cl)C(=O)c3ccccc3C2=O)cc1	none
O=S(=O)(c1ccccc1)N1CCC2(CC1)CN(c1ccccn1)C2	none
Cn1c(=O)c(C(=O)COC(=O)c2cc(C(F)(F)F)nc3c(C(F)(F)F)cccc23)c(N)n(Cc2ccccc2)c1=O	none
CN(C)c1ccc(NC2=C(Cl)C(=O)c3ccccc3C2=O)cc1	ERK EGF inh 14µM
COc1ccc(C(=O)/C=C/c2ccc(O)cc2)cc1	none
O=C1C=C(Nc2ccccc2)C(=O)c2ccccc21	ERK EGF inh 25µM
O=C(NCCCOc1cccc(CN2CCCCC2)c1)c1ccc(Cl)c(Cl)c1	none
Cc1ccc(SC2=C(Sc3ccc(C)cc3)C(=O)c3ccccc3C2=O)cc1	none
Cc1ccc(N/C(=N/S(=O)(=O)c2cccs2)c2ccccc2)c(C)c1	none
COCCn1c(=O)c(-c2ccc(F)c(F)c2)nc2cncnc21	none
CCCn1c(-c2ccc(F)cc2)nc2c(N3CCN(C)CC3)nc(C)nc21	none
CC(NC(=O)C12CC3CC(CC(C3)C1)C2)C(=O)N/N=C/C1=C(N2CCOCC2)C(=C\c2cccc([N+](=O)[O-])c2)/CC1 (centres undefined)	none
O=C(/C=C/c1cccnc1)/C=C/c1cccnc1	ERK EGF inh 10µM
Cc1ccc(NC(=O)C(c2ccccc2)N(C)C)cc1Cl (centres undefined)	none
COC(=O)c1ccc(C(NC(=O)c2ccco2)[C@]2(C)C[C@H]2C2CCCCC2)cc1 (some centres undefined)	none
CCOC(=O)c1cc2c(nc1N)CCCC2	none
C=C(C(=O)O)[C@@H]1CC[C@@]2(C)CCC[C@](C)(O)[C@@H]2C1	none
CCN1/C(=N\N)c2cccc3cccc1c23	ERK EGF inh 13µM
C=Cc1c(C)/c2[n-]/c1=C\c1[n-]c(c(CC)c1C)/C=c1\[n-]c3c(c1C)C(=O)C(C(=O)[O-])C=3c1[n-]c(c(C)c1CCC(=O)[O-])\C=2.[Cu].[Na+].[Na+] (centres undefined)	none
CCCCC[C@H](O)/C=C/[C@@H]1[C@H](C/C=C\CCCC(=O)O)[C@@H](O)C[C@H]1O	none
Cc1onc(-c2ccccc2)c1C(=O)N/N=C/c1cccc(O)c1	none
C=C1C(=O)C=C2CN(C(=O)c3ccccc3)[C@@](Cc3ccc(F)cc3)(C(=O)OC)[C@@H]12	ERK EGF inh 22µM
Cc1ccc(CNC(=O)[C@@H]2C[C@H]2[C@@H](NP(=O)(c2ccccc2)c2ccccc2)c2ccccc2)o1	none
CCN(c1ccccc1)c1cc(NC)[n+](C)c(C)n1	none
Cc1cc2ccccn2c1C(=O)c1cccc([N+](=O)[O-])c1	none
Cc1cc(NC(=O)Nc2ccc(N(C)C)cc2)c2cc(F)cc(F)c2n1	none
COc1cc(C=C2C(=O)c3ccccc3C2=O)cc(OC)c1	none
Clc1ccccc1CN1CCN(/N=C/c2ccncc2)CC1	none
COC(=O)C(C(=O)OC)C(Cc1cc(F)cc(F)c1F)NC=O (centres undefined)	none
COc1ccc(N2CCN(C(=O)Nc3ccccc3Cl)CC2)cc1	none
CC(=C1C(=O)c2ccccc2C1=O)N1CCN(c2ccc(F)cc2)CC1	none
OC(c1cc(-c2ccc(Cl)cc2)nc2ccccc12)C1CCCCN1 (centres undefined)	ERK EGF inh 31.6µM
CCN1C(=O)S/C(=C/c2cn(C)c3ccccc23)C1=O	none
CC(C)(C)C(=O)NC(=S)NNC(=O)c1sc2ccccc2c1Cl	ERK EGF inh 12.6µM
Cc1ccc(NC(=O)/C=C/c2ccc3c(c2)OCO3)cc1S(=O)(=O)N1CCOCC1	ERK EGF inh 28µM
CC1=NN(c2ccccc2)C(=O)C1N=Nc1ccccc1 (centres undefined)	ERK EGF inh 11.2µM
O=C1C=C(Nc2ccc(Cl)cc2)CC(c2ccc(Cl)cc2)C1 (centres undefined)	ERK EGF inh 14.1µM
COC(=O)NC(c1ccccc1)c1c[nH]c2ccccc12 (centres undefined)	none
COC(=O)C(c1ccc(OC)c(OC)c1)C1c2ccccc2C=C(C)N1C(=O)OC (centres undefined)	none
c1cc2c(cc1C1CCCCC1)c1c3n2CCCNC3CCC1 (centres undefined)	ERK EGF inh 28.2µM
Cc1nc(NCc2ccccc2)c2nc(-c3ccccc3)n(CCCN3CCCCC3C)c2n1 (centres undefined)	none
Cc1nc(N2CCOCC2)c2nc(-c3ccccc3)n(CCN3CCCC3)c2n1	none
COc1ccc(-c2cc(C(F)F)n3ncc(C(=O)Nc4c(C)n(C)n(-c5ccccc5)c4=O)c3n2)cc1	none
Cc1cccc(CNc2ccnc(-c3ccc(N(C)C)cc3)n2)c1	none
CN=c1scc(-c2ccccc2F)n1/N=C/c1ccc[nH]1	none
Cc1ccc(C2CC(=O)C=C(Nc3ccc(Cl)cc3)C2)cc1 (centres undefined)	none
C=C[C@@H]1CN2CC[C@@H]1C[C@@H]2[C@H](O)c1ccnc2ccc(OC)cc12	none
Cc1nn(CC(=O)NCc2ccccc2F)c(C)c1[N+](=O)[O-]	none
COc1ccc2c(c1O)C(=O)c1ccccc1C2=O	none
CCCCCCCC/C=C\CCCCCCCCOC[C@H](COP(=O)([O-])OCC[N+](C)(C)C)OC(C)=O	none
O=C1c2cccc3cccc(c23)N1Cc1ccc(F)cc1	none
CC(=O)OCC(=O)[C@@]1(O)CCC2C3CCC4=CC(=O)C=CC4(C)C3C(O)C[C@]21C (some centres undefined)	none
COc1ccccc1N1CCN(/N=C/C=C\c2ccccc2[N+](=O)[O-])CC1	ERK EGF inh 25µM
O=C(OC1Cc2c(O)cc(O)cc2OC1c1cc(O)c(O)c(O)c1-c1c(C2Oc3cc(O)cc(O)c3CC2OC(=O)c2cc(O)c(O)c(O)c2)cc(O)c(O)c1O)c1cc(O)c(O)c(O)c1 (centres undefined)	none
COc1cc2c(cc1OC)C1N(CC2)C(=O)CCC12C(=O)CCCC2=O (centres undefined)	none
Nc1ncnc2c1c(I)cn2C1OC(CO)C(O)C1O (centres undefined)	none
Nc1ncnc2[nH]c(=O)[nH]c12	none
CC(C)(O)[C@@H]1CCC[N+]2(C)CCCC[C@H]12 (some centres undefined)	none
COC(=O)[C@@]1(Cc2ccccc2)[C@H]2c3cc(C(=O)N(C)C)n(Cc4nc5ccccc5[nH]4)c3C[C@H]2CN1C(=O)c1ccccc1	none
